Source: PubChem (National Center for Advancing Translational Sciences (NCATS))
Hits are enriched below; roughly 11% of the tested compounds scored in any of these assays.
ALDH1A1 block = inhibitors of human aldehyde dehydrogenase 1A1. P00352. 220,000 compounds, 7.3% hits. Potency, µM (series often up to 75.3 µM), for inactives: at the highest dose activity, negative = inhibition, actives largely listed as inhibitors. Purified ALDH1A1, NADH fluorescence, propionaldehyde substrate; active = well fitted inhibition curve with a large enough effect, not every such curve was filed as active; inconclusive = small, poorly fitted or top-dose-only effect, or another doubt; inactive = no such curve, though single readings can be large or run the other way;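 note: potency is the fitted concentration of half-maximal effect; plate controls were no enzyme wells and a reference inhibitor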
Target sequence (P00352 whole entry, looked up): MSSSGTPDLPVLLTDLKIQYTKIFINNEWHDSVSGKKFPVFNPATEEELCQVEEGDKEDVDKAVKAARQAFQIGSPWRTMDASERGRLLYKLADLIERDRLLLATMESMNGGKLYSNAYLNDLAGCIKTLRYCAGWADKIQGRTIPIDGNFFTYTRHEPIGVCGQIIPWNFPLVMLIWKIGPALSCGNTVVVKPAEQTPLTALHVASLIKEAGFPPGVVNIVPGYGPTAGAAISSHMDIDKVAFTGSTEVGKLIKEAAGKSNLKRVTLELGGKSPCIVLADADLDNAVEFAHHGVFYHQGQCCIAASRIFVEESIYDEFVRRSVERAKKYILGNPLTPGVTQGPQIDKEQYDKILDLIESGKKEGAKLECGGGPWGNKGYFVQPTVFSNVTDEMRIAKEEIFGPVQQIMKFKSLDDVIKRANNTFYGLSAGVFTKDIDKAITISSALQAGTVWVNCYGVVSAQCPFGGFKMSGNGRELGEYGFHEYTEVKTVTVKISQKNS
HPGD inh = inhibitors of human 15-hydroxyprostaglandin dehydrogenase (HPGD); AID 894; purified HPGD, NADH fluorescence kinetic, PGE2 substrate; Potency, µM, inactives show at the top dose activity change, negative = inhibition, actives largely listed as inhibitors; 150,000 compounds, 4.3% hits; P15428; active = well fitted inhibition curve with a large enough effect, not every such curve was filed as active; inconclusive = small, poorly fitted or top-dose-only effect, or another doubt; inactive = no such curve, though single readings can be large or run the other way; note: potency is the fitted concentration of half-maximal effect; % is set by controls: 0 for no effect and ±100 for the full control effect
Target sequence (P15428 whole entry, looked up): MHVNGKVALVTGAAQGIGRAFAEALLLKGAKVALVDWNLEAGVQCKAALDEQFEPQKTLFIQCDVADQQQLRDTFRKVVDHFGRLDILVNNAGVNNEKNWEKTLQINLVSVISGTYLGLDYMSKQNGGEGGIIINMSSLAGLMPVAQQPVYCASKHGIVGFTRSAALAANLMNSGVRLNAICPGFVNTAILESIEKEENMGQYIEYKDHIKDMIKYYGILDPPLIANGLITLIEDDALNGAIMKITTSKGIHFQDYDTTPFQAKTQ
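NADH formation kinetics: reaction with 30 uM PGE2 and 1 mM NAD+ (final), 20 nM enzyme, Tris-HCl pH 8 with Tween 20, after 15 min compound preincubation at room temperature. Fluorescence change, last versus first of five reads.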
HTT ATP protect = protects HTT-Q103 PC12 cells, measured by ATP; PC12 HTT-Q103 induced, cytoprotection, ATP luminescence, 40 h; Potency, µM (titrated, usually from 56.4 µM), without a hit: cytoprotection (ATP increase), actives largely listed as activators; 230,000 compounds, 0.14% hits; AID 1471; note: potency is the fitted concentration of half-maximal effect; % of control where 0% means no effect; nearly all actives have a fitted effect of over 45% in size
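Compounds were screened for protection of PC12 cells against cell death after tebufenozide induction (100 nM final) of mutant Huntingtin exon 1 (Q103) fused to GFP.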
HTT aggregate = mutant huntingtin aggregation inhibition; Potency, µM (titrated, usually from 46.1 µM), without a hit: at the highest dose activity change, negative = inhibition, usual class: inhibitors; PC12 HttQ103-GFP aggregates, Acumen cytometry, 40 h; 220,000 compounds, 1.1% hits; note: potency is the fitted concentration of half-maximal effect; % is set by controls: 0 for no effect and ±100 for the full control effect; nearly all actives have a fitted effect of over 60% in size
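Inducible Q103 Huntingtin exon 1–GFP PC12 line, 1500 cells/well in phenol red free DMEM with 5% equine and 5% calf serum. Tebufenozide 100 nM induced expression; compounds titrated; aggregates quantified by cytometry.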
PNC assembly inh = blocks assembly of the perinucleolar compartment | PC3M PTB-GFP, PNC prevalence imaging, 16 h; active compounds read low | activity change (PNC), negative = inhibition, % at 10 µM | 140,000 compounds, 3.1% hits;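 active = readout at or below -70, meaning at least 70% loss of cells showing the perinucleolar compartment, a nuclear body marking cancer cells; inconclusive = readout between -30 and a set limit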;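 note: plate controls were DMSO wells for no effect and camptothecin positive control wells for full effect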
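Read-out is percentage of cells bearing a perinucleolar compartment, from automated 20x imaging of fixed, Hoechst-stained PC3M PTB-GFP cells. Cells were seeded 4 h, then exposed 16 h to compound (23 nl of library stock) in duplicate plates.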
RGS12 GoLoco inh = blocks human Gai1 binding to RGS12 GoLoco peptide, red readout; P63096; Gai1:RGS12 GoLoco peptide FP, rhodamine, 10 min; Potency, µM (highest dose often 61.6 µM), inactives show at the highest dose activity, negative = inhibition, actives largely listed as inhibitors; 230,000 compounds, 0.44% hits; AID 880; active = well fitted inhibition curve with a large enough effect, not every such curve was filed as active; inactive = no such curve, though single readings can be large or run the other way; note: potency is the fitted concentration of half-maximal effect; % is set by controls: 0 for no effect and ±100 for the full control effect; nearly all actives have a fitted effect of over 30% in size
Active calls of the source: *; ? = inconclusive; · = no result given; [ ] = dose if it differs, or a comment. Unless noted, calls come from the whole dose curve; as a rule, active = well fitted curve in the direction sought with a large enough effect; inconclusive = small, poorly fitted or top-dose-only effect, or another doubt; inactive = no such curve, though single readings can be large; an effect the other way counts as inactive or inconclusive.

SMILES	ALDH1A1 block	HPGD inh	HTT ATP protect	HTT aggregate	PNC assembly inh	RGS12 GoLoco inh
Cc1onc(-c2ccccc2)c1C(=O)NC(=S)NNC(=O)c1cccnc1	?	-5.6%	·	-17.2%	-12.5	8.3%
CC1(C)CC(=O)C2=C(C1)OC(N)=C(C#N)C21C(=O)N2CCCc3cccc1c32 (configuration not stated)	7.08µM*	-8.7%	15.0%[0.074 µM]	3.8%	-13.4	-3.9%
Cc1noc(C)c1-c1nc(NCCN2CCOCC2)c2ccccc2n1	-7.7%	·	-13.0%	·	·	-4.6%
NNc1ccc2c(C(F)(F)F)cc(C(F)(F)F)nc2n1	?	·	·	19.6%	·	22.1%
Cc1cccc(NC(=O)c2ccccc2Br)n1	?	25.1µM*	-5.1%	-9.3%	57.1	-3.0%
COCCNC(=O)c1ccc(C(=O)NCCOC)s1	13.8%	-29.0%	-4.2%[0.074 µM]	-2.7%	-24.6	-5.1%
CCOC(=O)c1c(NC(=O)C(C)N2CCN(C(=O)c3ccco3)CC2)sc2c1CCCC2 (configuration not stated)	22.4µM*	?	-105.0%	-51.6%	-21.5	28.6%
Clc1ccc2c(NC3CCC(N4CCCCC4)CC3)ccnc2c1 (configuration not stated)	-4.8%[13.5 µM]	-10.1%	-14.3%[10 µM]	·	·	1.7%[14.2 µM]
NC(=S)COc1ccccc1	·	·	12.7%[10 µM]	9.4%[9.22 µM]	·	22.4µM*
COCCn1c(=O)c(CCc2ccccc2)nc2cnc(OCc3ccccc3)nc21	25.1µM*	·	-82.2%	·	·	4.0%
Cc1cccc(C)c1N1CCN(C(=O)N2CCOCC2)CC1	11.2µM*	·	2.3%[10 µM]	-11.7%[9.22 µM]	·	-25.1%
O=C1[C@@H]2C[C@@H]3C[C@H]1C[C@@](O)(C3)C2	·	·	-43.6%	-9.2%	·	·
Cc1cccc(Nc2nc(-c3ccncc3)cs2)c1	4.1%	·	?	?	·	-1.9%
COc1ccc(-n2ncc(Cl)c(Cl)c2=O)cc1	10µM*	·	·	3.98µM*	·	0.3%
O=C1c2ccccc2C(=O)N1CCSc1n[nH]c(=S)s1	2.24µM*	?	-14.2%	4.7%	-9.5	-29.4%
Cc1cc(C)cc(N=C2NC(=O)/C(=C/c3cccs3)S2)c1	-17.8%	-12.9%	5.3%[10 µM]	3.0%	?	1.78µM*
C=CCNC(=O)N1CCc2nc(CCCC)c3c(c2C1)CO[C@@H](C)C3	6.8%[13.5 µM]	1.1%	-21.3%[10 µM]	·	·	0.5%[14.2 µM]
Cc1ccc(/C=N/N=C/c2ccc(C)cc2)cc1	12.7%	-3.3%	12.7%[10 µM]	9.8%	18.8	7.8%
CN1CCN(CCC(=O)Nc2cccc(Br)c2)CC1	·	·	6.8%[10 µM]	5.3%[9.22 µM]	·	5.9%
CC(C)CCNc1nc(N)c([N+](=O)[O-])c(NCC2CCCO2)n1 (configuration not stated)	11.2µM*	-18.6%	27.0%[10 µM]	-0.3%	45.6	0.9%
C=C(C)C(O)/C=C/c1ccc(C)cc1 (configuration not stated)	-0.9%[13.5 µM]	·	-2.6%[10 µM]	·	·	·
O=S(=O)(Nc1ccc(S(=O)(=O)Nc2nccs2)cc1)c1ccc2c(c1)OCCO2	12.6µM*	-19.9%	4.1%	?	1.6	14.3%
CC(=O)CCC(=O)O	·	·	1.2%	-4.0%	·	6.2%
COc1ccc(C(=O)NN/C(C)=C/C(=O)C(F)(F)C(F)(F)C(F)(F)F)cc1	-3.5%	-13.6%	40.7%[10 µM]	11.2µM*	13.2	-10.2%
Cn1nc(-c2ccc(Cl)cc2)c2cc(C(=O)NC3CC3)sc21	?	-16.2%	-23.6%	-15.3%	-86.0*	4.3%
SMILES	ALDH1A1 block	HPGD inh	HTT ATP protect	HTT aggregate	PNC assembly inh	RGS12 GoLoco inh
CCc1cc2c(=O)n(CCC(C)C)c(=S)[nH]c2s1	15.8µM*	·	7.7%[10 µM]	?	·	7.9%
CCC(=O)N(Cc1cc2ccc(C)cc2n2nnnc12)C1CCCCC1	5.01µM*	-3.3%	10.0%[1.9 µM]	-5.7%	-13.2	4.8%
CCN(CC)S(=O)(=O)c1ccc(OC)c(NC(=O)CSc2ccccc2)c1	-10.8%	-15.4%	-15.1%	11.4%	34.9	11.4%
CCN(CC)S(=O)(=O)c1ccc(Oc2ccc(S(=O)(=O)N(CC)CC)cc2)cc1	-7.6%	-3.8%	-19.0%	2.82µM*	?	7.1%
O=C1CCCN1CCCNC(=S)Nc1ccc(Cl)cc1Cl	9.9%	·	-3.5%	-4.5%	·	4.5%
CCCCNC(=O)C(c1ccc(OCC(=O)OC)c(C(=O)OC)c1)N(Cc1ccccn1)C(=O)CCCCCN1C(=O)NC(c2ccc(-c3ccccc3)cc2)C(C(=O)OCc2ccccc2)=C1C (configuration not stated)	3.2%	-9.1%	-28.4%	·	·	-5.2%
Cc1ccc(C(=O)Oc2ccc3c(c2)ncn3C)cc1	-13.2%	7.94µM*	-35.0%	4.6%	-10.1	-15.9%
CSC1=C(C#N)C(c2ccccc2Cl)C(C(=O)c2cccs2)C(O)(C(F)(F)F)N1 (configuration not stated)	-8.2%	2.4%	23.2%[10 µM]	-18.1%	?	6.1%
CC(C)(C)N1C(=O)[C@H]2[C@H]3[C@H](O)[C@H](O)C/C(=N/OCc4ccccc4)[C@H]3CC[C@@H]2C1=O	4.6%[13.5 µM]	·	-4.9%[10 µM]	·	·	·
COc1ccccc1-c1nc(SCC(=O)NCC2CCCO2)c2c(=O)n(C)c(=O)n(C)c2n1 (configuration not stated)	?	·	-10.5%	-8.0%	·	-5.8%
Cc1ccc(S(=O)(=O)/C(C#N)=C/c2c(N3CCC(C(N)=O)CC3)nc3c(C)cccn3c2=O)cc1	?	3.55µM*	-1.2%	-19.6%	-13.7	74.7%
Cc1ccc(Nc2nnc(SCC(=O)Nc3ccccc3[N+](=O)[O-])s2)cc1	0.2%	-11.9%	11.9%[10 µM]	17.8%	-119.3*	1.1%
CN1CCS/C1=C/C=C1/SC(=S)N(Cc2ccccc2)C1=O	1µM*	-13.5%	-9.7%[10 µM]	20.1%	76.1	-1.9%
O=c1cc(N2CCCCC2)c(-c2ccccc2)nn1Cc1ccccc1	15.8µM*	·	-20.2%[10 µM]	-18.7%	·	10.9%
CN1CC2([N+](=O)[O-])CC=C(OCCO)C([N+](=O)[O-])(C1)C2 (configuration not stated)	3.2%	-10.5%	·	5.1%	-114.6*	-4.5%
O=C(C1CCC(CNS(=O)(=O)c2cccc3nsnc23)CC1)N1CCN(c2ccccn2)CC1 (configuration not stated)	-3.9%	·	-5.8%	-18.0%	·	6.5%
O=C(CSc1nc2ccc(Nc3nc(N4CCOCC4)nc(N4CCOCC4)n3)cc2s1)N1CCOCC1	3.6%	22.4µM*	16.0%[10 µM]	-7.9%	-1.6	6.1%
CC1(C)Cc2nc3oc4c(=O)n(CC(=O)Nc5ccc(Cl)cc5)cnc4c3cc2CO1	·	·	20.7%[10 µM]	-20.8%[9.22 µM]	·	30.4%
CN(C)c1ncc2nc(-c3cccs3)c(=O)n(-c3ccccc3)c2n1	?	·	3.4%	·	·	6.5%
COc1ccc(CCNc2nc(-c3sc(N)nc3C)cs2)cc1OC	?	-10.0%	7.9%	-4.9%	-107.7*	23.6%
COc1ccccc1NS(=O)(=O)c1ccc(O)c(C(N)=O)c1	?	-16.2%	23.1%[10 µM]	-0.1%	?	2.5%
CCN(CC)S(=O)(=O)c1ccc(OC)c(NC(=O)c2cccc(C)c2[N+](=O)[O-])c1	5.62µM*	·	·	-3.3%	·	4.0%
